ELG1 genotox: induces genotoxicity in HEK293T cells with luciferase-tagged ELG1 | HEK293T ELG1-luciferase reporter, luminescence, 16 h | Potency, µM (highest dose often 46 µM), for inactives: at the highest dose activity change, positive = activation, hits mostly activators | 1.3% of 330,000 active | AID 504466; note: % of control where 0% means no effect; nearly all actives have a fitted effect of over 60% in size
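Genotoxic stress is detected as increased luminescence from luciferase-tagged ELG1 in HEK293T cells, measured with ONE-Glo after a 16 hr treatment at 37 °C.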
Luc counter: counter-screen: inhibitors of Kinase-Glo firefly luciferase. Q27757. Kinase-Glo luciferase, ATP luminescence, 8 min. Potency, µM (doses to about 38.3 µM), for the others: at the top dose activity change, negative = inhibition, most hits filed as inhibitors. 0.28% of 200,000 active; note: % is set by controls: 0 for no effect and ±100 for the full control effect; nearly all actives have a fitted effect of over 60% in size
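Recombinant Kinase-Glo luciferase, 10 uM ATP (linear range), luciferin; imidazole pH 7.2 / KCl / MgCl2 / Tween / BSA buffer; 8 min RT; luminescence.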
FLuc modulator: firefly luciferase modulation, counter-screen for miR-21 project; P08659; purified FLuc, Km substrates, luminescence inhibition; Potency, µM (series often up to 57.5 µM), inactives show top-dose activity change, negative = inhibition, most hits filed as inhibitors; 6.9% of 360,000 active; AID 588342;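 note: plate controls were vehicle for no effect and reference inhibitor for full effect; nearly all actives have a fitted effect of over 55% in size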
Target sequence (P08659 whole entry, looked up): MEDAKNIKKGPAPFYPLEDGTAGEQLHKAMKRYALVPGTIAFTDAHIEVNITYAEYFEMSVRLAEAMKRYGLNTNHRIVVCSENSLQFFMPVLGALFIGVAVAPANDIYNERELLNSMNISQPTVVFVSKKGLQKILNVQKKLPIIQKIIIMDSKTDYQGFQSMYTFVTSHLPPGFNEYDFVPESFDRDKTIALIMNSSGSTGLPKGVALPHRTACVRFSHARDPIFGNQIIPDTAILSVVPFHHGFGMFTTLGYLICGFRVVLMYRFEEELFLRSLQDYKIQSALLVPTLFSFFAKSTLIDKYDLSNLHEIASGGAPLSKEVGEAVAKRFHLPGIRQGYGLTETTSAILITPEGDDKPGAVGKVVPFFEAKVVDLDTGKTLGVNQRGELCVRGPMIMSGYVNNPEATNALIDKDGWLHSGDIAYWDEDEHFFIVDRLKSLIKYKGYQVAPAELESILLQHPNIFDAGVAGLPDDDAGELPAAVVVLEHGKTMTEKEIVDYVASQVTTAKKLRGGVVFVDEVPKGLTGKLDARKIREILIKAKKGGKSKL
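Purified P. pyralis luciferase (10nM final) with 10uM D-luciferin and 10uM ATP (Km levels) in 50mM Tris acetate pH 7.5, 10mM Mg acetate, 0.01% Tween-20, 0.05% BSA; qHTS 6-point titration, ~60 µM downward; luminescence read.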
NPC1 promoter act: activators of NPC1 promoter. Huh7 NPC1 promoter luciferase reporter, 24 h. 2.4% of 320,000 active. Potency, µM (top dose mostly 9.22 µM), for the others: at the highest dose activation, hits mostly activators; note: % of control where 0% means no effect; nearly all actives have a fitted effect of over 60% in size
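Huh7 cells stably carrying NPC1 promoter–luciferase, plated in Opti-MEM with 10% FBS for 2 h, were exposed to compound in DMSO for 24 h at 37 °C; luciferase reagent was added for 10 min and luminescence read.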
Rab9 promoter act: Rab9 promoter activation; Huh7 Rab9 promoter-luciferase reporter, luminescence, 24 h; Potency, µM (titrated, usually from 9.22 µM), for inactives: at the top dose activation, negative = inhibition, most hits filed as activators; 2.8% of 320,000 active; AID 485297; note: % of control where 0% means no effect; nearly all actives have a fitted effect of over 60% in size
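Stable Rab9-luc Huh7, 1500 cells/well, 2 h settle; cmpd in DMSO, 24 h, 37 °C/5% CO2; luciferase reagent 10 min RT; luminescence.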
SMN2 splice up: increases expression of the SMN2 splice variant. HEK293 SMN2-luciferase splicing reporter, luminescence, 30-36 h. Potency, µM (top dose mostly 46.1 µM), for the others: at the highest dose activity change, positive = activation, usual class: activators. 2.8% of 210,000 active; note: % of control where 0% means no effect; nearly all actives have a fitted effect of over 55% in size
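HEK293 cells carry an SMN2 minigene-luciferase reporter in which exon 7 inclusion puts luciferase in frame. Cells were seeded at 2000 cells/well, attached for 10-12 hours, then exposed to compounds for 30-36 hours at 37C before ONE-Glo luminescence.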
* hit, by the source's call; u = inconclusive; x = not tested or not shown. Shown are actives, neighbours in structure and some others; about 7.5% of the full set was active somewhere. Calls come from the whole dose curve; as a rule, active = well fitted curve in the direction sought with a large enough effect; inconclusive = small, poorly fitted or top-dose-only effect, or another doubt; inactive = no such curve, though single readings can be large; an effect the other way counts as inactive or inconclusive. Potency is the fitted concentration of half-maximal effect.

SMILES	ELG1 genotox	Luc counter	FLuc modulator	NPC1 promoter act	Rab9 promoter act	SMN2 splice up
Cc1ccc(Nc2ncnc3ccccc23)cc1	17%	-6%	12µM*	u	1.8µM*	x
CN(C(=O)c1cccc(NC(=O)c2cccs2)c1)c1ccccc1	0%	x	-3%	-2%	7%	x
CCOc1ccc2nc(NC(=O)CSC3=NCCS3)sc2c1	u	13%	15µM*	u	u	6%
CC1=CN2C(=N)/C(=C/c3cn(CCCOc4ccccc4C)c4ccccc34)C(=O)N=C2S1	u	-4%	-8%	u	u	-48%
CCOC(=O)c1cnc(SCC(=O)c2ccccc2)nc1N	21µM*	-9%	2.1µM*	3.2µM*	1.6µM*	13µM*
O=C(Nc1cc2c3c(c1)CC(=O)N3CCC2)c1ccc(Cl)cc1	u	x	15µM*	13%	-4%	x
Cc1ccc(-c2cnc3ccccc3n2)cc1C	u	x	0.54µM*	u	23%	x
O=C(Nc1ccc2ncccc2c1)c1ccccc1Br	6.5µM*	x	12µM*	u	2.8µM*	x
Cc1ccc(NC(=O)c2ccc(COc3ccccc3)o2)nc1	u	x	u	18%	15%	x
O=C(Nc1cc(S(=O)(=O)N2CCCCC2)ccc1Oc1ccccc1)C1=COCCO1	-8%	x	7%	-2%	0%	x
CC(O)/C=C/c1ccc2ccccc2n1 (stereo not drawn)	6%	-6%	17µM*	1%	15%	16µM*
COc1ccc2c(C)cc(SCC(=O)c3ccc4c(c3)OCO4)nc2c1	-7%	1%	u	-1%	7%	-11%
COc1cc(-c2nc(-c3ccccn3)no2)cc(OC)c1OC	u	9%	u	u	28%	17%
Cc1ccc(-n2ncc(C(=O)NCc3ccccn3)c2C2CCN(C(=O)OC(C)(C)C)CC2)cc1C	x	x	-8%	x	x	x
Cc1noc(NS(=O)(=O)c2ccc(N/C=C\C(=O)c3ccc4c(c3)OCO4)cc2)c1C	9%	5%	9.5µM*	-1%	-1%	-11%
COc1ccc(C(=O)COC(=O)c2cc(=O)[nH]c3ccccc23)c(OC)c1	u	x	u	3.2µM*	2.2µM*	x
O=C(Cn1c(=O)n(-c2ccc(Cl)cc2)c(=O)c2c3c(sc21)CCCCC3)Nc1cccc(Cl)c1	x	x	2%	x	x	-2%
NC(=O)C1CCN(c2nc(-c3ccc4c(c3)OCCO4)cs2)CC1	2%	x	4.8µM*	1.4µM*	2.8µM*	x
Cc1ccccc1-n1c(C)cc(/C=N/Nc2ccc([N+](=O)[O-])cn2)c1C	u	-4%	u	u	u	23%
Cc1cc(C)c2c(=O)n(CC(=O)Nc3cccc(F)c3)sc2n1	3%	x	9.5µM*	-3%	-2%	x
O=[N+]([O-])c1cc(/C=N\Nc2nccs2)ccc1O	-5%	-20%	17µM*	5%	1%	u
CCN(C(C)=O)c1nnc(CSc2nc3ccccc3s2)s1	8.2µM*	1%	u	u	u	-20%
COc1ccc(C(=O)/C=C(\C)Nc2ccc(NC(C)=O)cc2)cc1	4%	-1%	u	u	2.8µM*	-17%
Cc1nc(NC(=O)c2ccccc2)sc1-c1csc(Nc2ccc(C(=O)O)cc2)n1	-7%	x	0.48µM*	23%	u	x
O=C(CCC(=O)c1ccc(Oc2ccccc2)cc1)Nc1cccc(Cl)c1	1%	0%	1%	0%	-1%	0%
SMILES	ELG1 genotox	Luc counter	FLuc modulator	NPC1 promoter act	Rab9 promoter act	SMN2 splice up
CCOC(=O)C1CCN(C(=O)/C=C/c2ccc(OC)cc2)CC1	4.1µM*	-2%	7.6µM*	0.71µM*	0.32µM*	6.3µM*
COc1ccc(NC(=O)Nc2cccc(-c3cn4cccnc4n3)c2)cc1	x	x	1.7µM*	x	x	5%
Fc1ccccc1CSc1nc2ncccc2[nH]1	10µM*	-9%	15µM*	u	u	22µM*
O=S(=O)(c1cccc(-c2cn3cccnc3n2)c1)N1CCCCCC1	-19%	0%	2%	0%	8%	-15%
COc1ccc(/C=C/C(=O)c2cc(O)ccc2O)cc1	x	-13%	x	x	x	-75%
Cc1cnn(C(=S)NCCc2ccccc2)c1	15µM*	-3%	19µM*	u	u	u
Cc1ccc(S(=O)(=O)NC(=O)c2cc(C)n(-c3ccc(N(C)C)cc3)c2C)cc1	8%	x	u	3%	14%	x
O=C(CCCOc1ccc(Cl)cc1)N1CCCCCC1	16µM*	15%	-3%	12%	12%	20%
CCC1CCc2c(sc(NC(=O)c3cccnc3)c2C(N)=O)C1 (stereo not drawn)	u	-2%	u	22%	u	19%
NNC(=O)c1cccc(COc2ccc(Br)cc2)c1	u	-1%	11µM*	0.32µM*	0.1µM*	1µM*
O=C(Nc1nc2ccccc2[nH]1)c1ccccc1O	u	x	2.7µM*	1.8µM*	0.89µM*	x
CCCc1nc2c(sc3nc4c(cc32)COC(C)(C)C4)c(=O)n1Cc1ccco1	-3%	3%	-1%	-2%	-3%	-17%
NC(=O)C1CCN(c2nc(-c3ccc(Br)cc3)cs2)CC1	6.5µM*	-2%	-13%	u	2.5µM*	4µM*
CCOC(=O)Nc1nc(-c2ccc(F)cc2F)cs1	14%	-1%	19µM*	u	u	26%
O=C(/C=C/c1ccc(Cl)cc1)NCc1ccco1	12%	-3%	13µM*	6%	21%	24%
CC1(C(=O)N2CC3(CC(c4cccc(NC(=O)COc5ccc(Cl)cc5)c4)=NO3)C[C@@H]2C(N)=O)CC1 (stereo partly drawn)	-6%	x	21µM*	3%	0%	x
O=C(OCc1c(-c2ccccc2)ncc2ccccc12)c1cccc(Br)c1	-2%	x	4%	3%	0%	x
COc1ccc(N=NC2C(=O)N(c3ccccc3)N=C2C)cc1 (stereo not drawn)	-2%	x	19µM*	20%	0%	x
CC(=O)c1ccc(NC(=O)c2cn(-c3ccccc3)nc2-c2ccc(Br)cc2)cc1	x	x	-14%	x	x	1%
Oc1cccc(-c2nc3ncccn3c2Nc2cccc(C(F)(F)F)c2)c1	x	x	-2%	x	x	-10%
COC(=O)C1=C(C)N(Cc2ccc(C)cc2)C(=O)/C1=C\c1cc(OC)c(OC)c(OC)c1	u	-2%	4%	-4%	0%	u
